Drawing on PubChem BioAssay (NCI), this text covers growth for 14 compounds.

This is part of a sample that, as a whole, favours compounds with a hit. Of some 83,000 tested, about 20% had one in any assay.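 Compound tested at a single concentration for 48 hours in 96-well plates; a percent growth value below 10 was scored as active.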 Values without a mark were called inactive. Activity calls are given as the source filed them.

Some test systems named below: T-47D breast; BT-549 breast; MDA-MB-435 melanoma; SW-620 colon; MCF7 breast; HCT-116 colon; HCC-2998 colon; KM12 colon.
Common to all, as to test: NCI-60 one-dose screen, 48 h (100 = growth as untreated, 0 = no growth, -100 = all killed)
What all share (settings): 10 µM unless noted

On to `NC(=NCCCOc1ccc(F)cc1)Nc1ccc(I)cc1`, for which the growth in the test with T-47D breast was 28.2%; in the test with BT-549 breast, 74.8%; in the test on MDA-MB-435 melanoma it was 64.4%; with SW-620 colon, 67.1%; in the test with MCF7 breast it was 10%; with HCT-116 colon, 58.7%. The growth in the test with HCC-2998 colon is 29.2%; with KM12 colon it was 87.8%.

`Cc1nn(-c2ccccc2)c(Cl)c1/C=C/C(=O)c1ccc(F)cc1`: the growth with T-47D breast is 82.5%; in the test on BT-549 breast, 92.9%; in the test with MDA-MB-435 melanoma, 87%; in the test on SW-620 colon, 64.7%; with MCF7 breast it was 41.5%; in the test on HCT-116 colon it was 51.1%. The growth with HCC-2998 colon was 107%; with KM12 colon it was 84.9%.

`COc1ccc(N2CCN(c3ccc(NC4=C(Cl)C(=O)c5ncccc5C4=O)cc3)CC2)cc1`: the growth was 33.2% in the test on T-47D breast; 47.8% in the test with BT-549 breast; -4.96% (active) in the test with MDA-MB-435 melanoma; 15.9% in the test on SW-620 colon; 8.91% (active) in the test on MCF7 breast; 15.9% in the test with HCT-116 colon. Besides, the growth in the test with HCC-2998 colon was 80.8%; with KM12 colon, 63.8%.

For the compound `NC(=O)Nc1ccc(-n2cnc3cc(-c4ccc(O)cc4)ccc32)cc1`, the growth in the test with T-47D breast is 59.7%; in the test on BT-549 breast, 88.2%; in the test on MDA-MB-435 melanoma, 96.8%; in the test with SW-620 colon, 114%; in the test on MCF7 breast it was 93.7%; with HCT-116 colon, 91.8%. In addition, the values for the growth with HCC-2998 colon and with KM12 colon were 110% and 21.8%, respectively.

For the compound `CN(CCN(C)c1ccc(C(=N)N)cc1)c1ccc(C(=N)N)cc1`, the growth in the test on T-47D breast is 163%; with BT-549 breast, 86%; in the test with MDA-MB-435 melanoma it was 90.5%; in the test on SW-620 colon it was 104%; with MCF7 breast, 108%; in the test on HCT-116 colon, 104%. Besides, the growth in the test on HCC-2998 colon is 97%; in the test with KM12 colon, 91.3%.

As to `Cc1cccc(-c2cn3ccnc3c(-c3ccc4ncn(Cc5ccccc5)c4c3)n2)c1`, the growth with T-47D breast is 13.9%; in the test with BT-549 breast, 101%; in the test on MDA-MB-435 melanoma, 99.1%; with SW-620 colon, 100%; with MCF7 breast it was 77.8%; in the test on HCT-116 colon, 63.3%. Also, the growth was 111% in the test with HCC-2998 colon and 78% in the test on KM12 colon.

On to `Cn1cc(-c2nc(-c3c[nH]c4c(Cl)nccc34)cs2)c2cc(F)ccc21`, for which the growth with T-47D breast is 48.6%; in the test on BT-549 breast, 118%; with MDA-MB-435 melanoma, 98.6%; with SW-620 colon, 102%; in the test with MCF7 breast, 68.1%; in the test on HCT-116 colon it was 105%. Further, the figures for the growth with HCC-2998 colon and with KM12 colon were 119% and 96.4%, respectively.

As for `O=C1c2cccc3c(-c4ccc5c(c4)ncn5C4CCCCC4)ccc(c23)C(=O)N1c1nc2ccccc2s1`, the growth in the test with T-47D breast was 72.6%; with BT-549 breast, 95.8%; in the test with MDA-MB-435 melanoma, 100%; in the test with SW-620 colon, 108%; in the test with MCF7 breast, 69%; with HCT-116 colon, 84.4%. The growth with HCC-2998 colon was 93%; with KM12 colon, 83.8%.

Regarding `O=C1CC(=O)OC(c2ccc([N+](=O)[O-])cc2)O1`, the growth in the test with T-47D breast was 17.9%; in the test on BT-549 breast it was 51.4%; with MDA-MB-435 melanoma, -27.9% (active); in the test on SW-620 colon, -42.8% (active); in the test with MCF7 breast it was 7.35% (active); with HCT-116 colon, -68.8% (active). Also, the growth in the test with HCC-2998 colon was 7.55% (active); in the test with KM12 colon, -75.3% (active).

`CCC(=O)Oc1ccc(/C(=C(\C)c2ccccc2)c2ccc(OCCN3CCCCC3)cc2)cc1`: the growth is 34.3% in the test with T-47D breast; 82.6% in the test with BT-549 breast; 81.4% in the test with MDA-MB-435 melanoma; 87.1% in the test on SW-620 colon; 24.2% with MCF7 breast; 60.9% in the test on HCT-116 colon. Moreover, the values for the growth in the test with HCC-2998 colon and in the test with KM12 colon were 65.2% and 65%, respectively.

Consider `O=C(/C=C/c1c(-c2ccc(Cl)cc2)nn(-c2ccccc2)c1C(F)(F)F)c1ccc(Cl)cc1`, for which the growth in the test with T-47D breast was 64.8%; in the test with BT-549 breast it was 97.4%; with MDA-MB-435 melanoma, 97.9%; in the test with SW-620 colon it was 104%; with MCF7 breast, 61.8%; in the test on HCT-116 colon, 63.4%. The growth is 103% in the test with HCC-2998 colon and 84.8% in the test on KM12 colon.

Consider `COc1ccc(C(C)=O)c(OC)c1`, for which the growth with T-47D breast was 108%; in the test on BT-549 breast, 106%; with MDA-MB-435 melanoma, 119%; in the test with SW-620 colon, 106%; in the test on MCF7 breast it was 92%; with HCT-116 colon it was 103%. The growth is 105% in the test on HCC-2998 colon and 110% in the test with KM12 colon.

For `CCOC(=O)CSc1nc2ccccc2c(=O)n1Cc1ccc(S(N)(=O)=O)cc1`, the growth in the test on T-47D breast was 102%; with BT-549 breast, 105%; in the test on MDA-MB-435 melanoma, 102%; in the test on SW-620 colon it was 98.6%; in the test with MCF7 breast it was 96.7%; with HCT-116 colon it was 102%. Also, the growth in the test on HCC-2998 colon was 109%; in the test with KM12 colon, 104%.

For `CCN(CC)CCOc1ccc(NC(=O)C(C(C)C)N2C(=O)/C(=C/c3ccc(Br)cc3)SC2=S)cc1` (configuration not stated), the growth is 93.1% in the test with T-47D breast; 110% with BT-549 breast; 97% with MDA-MB-435 melanoma; 41.9% in the test with SW-620 colon; 19.3% with MCF7 breast; -24.8% (active) in the test on HCT-116 colon. The values for the growth in the test with HCC-2998 colon and in the test on KM12 colon were 73% and 99.4%, respectively.
